Test results published in PubChem BioAssay AID651821 (The Scripps Research Institute Molecular Screening Center, 2012).
The campaign covered roughly 370,000 compounds. About 4,700 (1.3%) were called active. The full list was thinned out, with actives kept by preference. Values without a mark were called inactive.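 Rule for the calls: active = inhibition above the plate cutoff, the mean of all test compounds on that plate plus 3 SD (cut at about 35% in these data); inactive = the rest.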

Experiment: small molecules binding CAG repeat RNA – biochemical, fluorescence, primary screen (AID 651821);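 note: 0% = DMSO alone and 100% = 100 µM mitoxantrone as full dye displacement; higher means more dye released from RNA so lower well fluorescence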
Conditions: r(CAG) RNA repeat, TO-PRO-1 dye displacement fluorescence; at 3 µM; hits give high values
Work on `CC1CC1C(=O)OCC(=O)c1c(N)n(C)c(=O)n(C)c1=O` (stereo not drawn) yielded an inhibition of -4.36%.
`O=C(N[C@H](C(=O)N1CCC[C@H]1C(=O)NCCc1ccccc1Cl)c1ccccc1)c1ccccc1` showed an inhibition of 3.45%.
For `OC(c1ccccc1)c1nc(-c2cnc3ccccc3c2)cs1` (stereo not drawn), the inhibition was 16.2%.
With `CCOc1ccc(N(CC(=O)Nc2c(C)n(C)n(-c3ccccc3)c2=O)S(=O)(=O)c2ccc(Cl)s2)cc1` the inhibition was 1.32%.
For `O=C(O)c1ccc(N/N=C/c2cn(-c3ccccc3)nc2-c2cccs2)cc1`, the inhibition was 70.5% (active).
With `CN(C)Cc1ccc(F)cc1Sc1cc(Cl)ccc1Cl` the inhibition was -7.65%.
For `CN(C)CC(=O)N[C@@H]1C[C@@H]2O[C@H](CO)CC[C@@H]2O[C@@H]1CCc1ccc(C#Cc2ccccc2)cc1`, the inhibition was 2.31%.
With `COc1cc2ccccc2cc1C(=O)Nc1ccc(S(=O)(=O)Nc2cc(C)on2)cc1` the inhibition was 67.5% (active).
Work on `COc1ccc(CSc2nnc(SCC(=O)Nc3ccccc3C(F)(F)F)s2)cc1` yielded an inhibition of 0.71%.
In the case of `Nc1nc(CSc2nnnn2-c2ccccc2)nc(Nc2ccccc2)n1`, the inhibition is reported as 7.48%.
`COC(=O)c1ccc(CN2C(=O)[C@]3(OCCC=C[C@H]3C)c3c(Br)cccc32)cc1` showed an inhibition of 0.13%.
For `CC1CCCCN1S(=O)(=O)c1ccc(C(=O)Nc2nnc(-c3cccs3)o2)cc1` (stereo not drawn), the inhibition was 49% (active).
`Cc1ccccc1C(=O)N[C@H](C(=O)N1CCC[C@H]1C(=O)NCc1ccccc1)C(C)C` gave an inhibition of 0.37%.
With `CSc1ccc(/C=N/N2CCN(Cc3ccccc3Cl)CC2)cc1` the inhibition was -3.03%.
`Cc1ccc(-c2nnc(SCC(=O)Nc3ccc(Oc4ccccc4)cc3)n2Cc2ccco2)cc1` gave an inhibition of 10.4%.
`Cc1ccc(F)c(S(=O)(=O)NC(=O)C2(C)CCN2C(=O)CCc2cccs2)c1` (stereo not drawn) showed an inhibition of 3.47%.
`C=CCN1C(C(=O)OC)CN(Cc2cn(Cc3ccccc3)nn2)CCS1(=O)=O` (stereo not drawn) showed an inhibition of 3.76%.
Work on `Cc1ccccc1S(=O)(=O)NC(=O)C1(C)CCN1C(=O)Cc1ccc(Cl)cc1Cl` (stereo not drawn) yielded an inhibition of 32.5%.
`Cc1c(C(=O)CN2CCOCC2)[nH]c2ccccc12` showed an inhibition of 1.32%.
For `COC(=O)c1sc(-c2ccc(C(C)(C)C)cc2)cc1NC(=O)/C=C/C(=O)O`, the inhibition was 36.6% (active).
In the case of `CC1(C)OC(=O)C2=C(CC(CCc3ccccc3)OC2c2ccc(Cl)cc2)O1` (stereo not drawn), the inhibition is reported as 3.44%.
`COC(=O)CSc1ncnc2c1cnn2-c1ccc(C)cc1C` showed an inhibition of -5.94%.
For `Cn1c(=O)c2ccccc2n(CC(=O)Nc2ccc3c(c2)OCCO3)c1=O`, the inhibition was -1.32%.
`CCOC(=O)[C@]12CCCC=C1N(Cc1ccc(OC)cc1)C(=O)[C@@H]2CC(=O)N1CCOCC1` gave an inhibition of -1.51%.
`O=C1/C(=C/c2cccs2)SC(=S)N1C1CCS(=O)(=O)C1` (stereo not drawn) showed an inhibition of -0.31%.
Compound `COC(=O)Cc1csc(Nc2c(C)n(C)n(-c3ccccc3)c2=O)n1` has an inhibition of 3.58%.
`CCOC(=O)/C=C/c1ccccc1O` showed an inhibition of 0.7%.
With `COc1ccc(C(N)c2csc(NC(=O)Nc3cccc(C(F)(F)F)c3)n2)cc1` (stereo not drawn) the inhibition was 49.1% (active).
In the case of `COC(=O)C[C@H]1CC[C@H]2[C@H](COc3ccc(NC(=O)C4CC4)cc3C(=O)N2C)O1`, the inhibition is reported as -1.01%.
For `Cc1oc2cc([N+](=O)[O-])c(O)c([N+](=O)[O-])c2c1C(=O)c1ccc(Br)cc1`, the inhibition was 67.6% (active).
`CC(C)(C)CC(=O)Nc1nc(C(N)Cc2ccc(C(F)(F)F)cc2)cs1` (stereo not drawn) showed an inhibition of 1.66%.
`COC(=O)C1=C(C)N(Cc2ccccc2C(F)(F)F)C(=NCC2CC2)NC1c1cccc(Cl)c1` (stereo not drawn) showed an inhibition of 2.17%.
`O=C(CSc1nc2ccccc2s1)N=Nc1c(O)[nH]c2ccccc12` showed an inhibition of 10.6%.
Work on `COc1cccc(CN(C)CC(=O)Nc2sc3c(c2C#N)CCC3)c1` yielded an inhibition of -1.59%.
With `O=C(CCC1CCN(C(=O)c2cccc(Cl)c2F)CC1)Nc1ccccc1` the inhibition was -5.06%.
`O=C(COC(=O)CSc1nnc(-c2ccc(Cl)cc2)o1)Nc1cc(Cl)cc(Cl)c1` gave an inhibition of 3.94%.
Compound `CCCCC[C@@H]1C=C(C(=O)OCC)[C@H](c2ccccc2)N1S(=O)(=O)c1ccc(C)cc1` has an inhibition of 5.36%.
With `O=C(O)c1ccc(NN=CC2=C(N3CCOCC3)/C(=C/c3ccccc3)CC2)cc1` the inhibition was 48.1% (active).
`CCOC(=O)C(=O)N(Cc1ccccc1)c1ccccc1C(=O)Nc1cc(OC)ccc1OC` gave an inhibition of -0.13%.
`Cc1ccc(S(=O)(=O)N[C@H](CO)C(C)C)cc1` showed an inhibition of 2.22%.
`COc1cccc(NC(=O)c2ccccc2N(Cc2ccccc2)S(C)(=O)=O)c1` showed an inhibition of 4.73%.
In the case of `N#Cc1c(NC(=O)C2CC(Cl)=CCC2C(=O)O)sc2c1CCCCC2` (stereo not drawn), the inhibition is reported as 42.8% (active).
Work on `NS(=O)(=O)c1ccc(CNC(=S)NC(=O)c2ccco2)cc1` yielded an inhibition of 0.4%.
For `COc1cccc(CNC(=O)[C@H]2CCCN2C(=O)[C@H]2CCCN2C(=O)C2CCCCC2)c1`, the inhibition was 1.57%.
With `Cc1ccnc(NS(=O)(=O)c2ccc(NC(=O)c3oc4ccc(F)cc4c3C)cc2)n1` the inhibition was 33.3%.
For `COc1ccccc1CSc1ncc(-c2ccc([N+](=O)[O-])cc2)[nH]1`, the inhibition was 6.09%.
For `COc1cccc(CNC(=O)[C@H]2CCCN2C(=O)[C@H]2CCCN2C(=O)c2cc(F)cc(F)c2)c1`, the inhibition was -1.44%.
Work on `CCCC[C@H](C(=O)N(CC)c1ccccc1)[C@@H](O)c1ccc2ccccc2c1` yielded an inhibition of 4.92%.
Compound `O=S(=O)(NCCc1ccc(Cl)cc1)c1cccs1` has an inhibition of -4.34%.
Compound `COC(=O)Nc1ccc(S(=O)(=O)Nc2cc(OC)nc(OC)n2)cc1` has an inhibition of 1.9%.
For `COc1cc(C2CC(=O)N3CN(Cc4ccccc4)CSC3=C2C#N)ccc1OCc1ccccc1` (stereo not drawn), the inhibition was 51.3% (active).
In the case of `Cc1ccc(SC(C)C(=O)NCc2ccc(F)cc2)cc1` (stereo not drawn), the inhibition is reported as -0.76%.
In the case of `O=C(NNC(=S)NC(=O)c1cn(-c2ccccc2)nc1-c1ccccc1)c1ccncc1`, the inhibition is reported as 42.5% (active).
For `Cc1ccc(/C=C/C(=O)Nc2ccc([N+](=O)[O-])c(NC(=O)/C=C/c3ccc(C)o3)c2)o1`, the inhibition was 51% (active).
With `COc1ccc(CCNC(=O)COC(=O)c2cc(=O)c3ccccc3o2)cc1` the inhibition was 0.17%.
With `CC(C)(C)OC(=O)NCCc1ccccc1/C=C/S(=O)(=O)NCc1ccc(F)cc1` the inhibition was 3.67%.
Work on `Cc1c(CC(=O)NCC(=O)NCC(=O)O)c(=O)oc2cc3oc4c(c3cc12)CCCC4` yielded an inhibition of 11.3%.
With `O=C(NC(Cc1c[nH]c2ccccc12)C(=O)O)/C(=C/c1ccco1)NC(=O)c1ccccc1` (stereo not drawn) the inhibition was 20.3%.
`COc1ccc(CCNC(=O)CSc2nc3c([nH]2)c(=O)n(C)c(=O)n3C)cc1` showed an inhibition of 1.31%.
`COc1ccc(C#CCNCc2ccc(OC)cc2OC)cc1` gave an inhibition of 7.62%.
Compound `COc1cccc(CNCCc2c[nH]c3ccccc23)c1OCc1ccccc1F` has an inhibition of 4.43%.
In the case of `CCOc1ccc(-n2c(O)c(/C=N/Nc3nnc(C)c(=O)[nH]3)c3ccccc3c2=O)cc1`, the inhibition is reported as 47.2% (active).
In the case of `COC(=O)c1c(NC(=O)C2CC(C)=C(C)CC2C(=O)O)sc2c1CCCCC2` (stereo not drawn), the inhibition is reported as 53.5% (active).
In the case of `O=S1(=O)c2c(cccc2N2CCCC2)O[C@H](COCc2ccccc2)CN1C1CC1`, the inhibition is reported as 1.71%.
Compound `COC(=O)c1ccc(CSc2nnc(NC(C)C)s2)cc1` has an inhibition of -4.56%.
`CCOC(=O)[C@]12CCCC=C1N(Cc1ccc(OC)cc1)C(=O)[C@@H]2CC(=O)NCc1cccs1` gave an inhibition of 1.72%.
Work on `CC(=O)OCCN1CCCC12CCC(c1ccccc1)CC2` (stereo not drawn) yielded an inhibition of 2.02%.
`CC(OC(=O)c1ccccc1N1C(=O)C2C3CCC(C3)C2C1=O)C(=O)c1ccccc1` (stereo not drawn) gave an inhibition of -4.3%.
With `Clc1ccccc1CSc1nnc(-c2ccco2)c(-c2ccco2)n1` the inhibition was 54.8% (active).
With `COc1cc(NC(=O)C2CCCN(S(=O)(=O)c3ccc(C(C)(C)C)cc3)C2)cc(OC)c1` (stereo not drawn) the inhibition was 9.76%.
With `CCCNC(=O)C1(C)CCN1C(=O)Cc1ccc(-c2ccccc2)cc1` (stereo not drawn) the inhibition was 0.2%.
`COC(=O)[C@]12CCCCC=C1N(Cc1ccc(Cl)cc1Cl)C(=O)[C@H](CC(=O)NCc1cccc3ccccc13)C2` showed an inhibition of 12.9%.
Work on `O=C1[C@@H](c2ccccc2)[C@@H](c2ccccc2)N1c1ccccc1` yielded an inhibition of 2.62%.
For `Cc1ccc(CSCC(=O)N(C)CC(=O)Nc2cccc(F)c2)cc1`, the inhibition was -1.65%.
Compound `COc1cc(C2C(C(=O)c3ccco3)=C(O)C(=O)N2c2cc(C)on2)ccc1OCc1ccccc1` (stereo not drawn) has an inhibition of 10.3%.
With `Cc1sc(NC(=O)c2ccc3ncsc3c2)c(C(N)=O)c1C` the inhibition was 35.7% (active).
In the case of `COCCCNC(=O)C[C@H]1C[C@@]2(C(=O)OC)C(=C[C@H](C(C)(C)C)O[C@@H]2C)N(Cc2ccc3c(c2)OCO3)C1=O`, the inhibition is reported as -0.27%.
`CC1(Cc2cccc(C#N)c2)C(=O)Nc2ccc(-c3cccc(C(F)(F)F)c3)cc21` (stereo not drawn) gave an inhibition of 2.77%.
Compound `CCCC[C@H]1C2CC(OC(=O)NCc3ccccc3)C(C2)[C@H]2CCCCN21` (stereo partly drawn) has an inhibition of 2.74%.
In the case of `CC(=O)Nc1ccc(-c2csc(NC(=O)Nc3ccccc3)n2)cc1`, the inhibition is reported as 53.7% (active).
`O=C(CCS(=O)(=O)c1ccccc1Cl)Nc1ccc(S(=O)(=O)Nc2ncccn2)cc1` showed an inhibition of 2.17%.
With `O=C(CCCCCN1C(=O)C2C3C=CC(C3)C2C1=O)Nc1ccccn1` (stereo not drawn) the inhibition was 1.49%.
Work on `Cc1cc(NS(=O)(=O)c2ccc(NC(=O)c3cccc(OC(F)F)c3)cc2)nc(C)n1` yielded an inhibition of 4.48%.
In the case of `Cc1cc(Br)cn2c(Cc3cccc(F)c3)c(-c3cccc(Br)c3)nc12`, the inhibition is reported as 48.4% (active).
For `CCOc1ccccc1NS(=O)(=O)c1c[nH]c(C(=O)OC)c1`, the inhibition was -0.7%.
With `CCOc1cc(/C=C(\C#N)c2nc(-c3cccs3)c(NC(C)=O)s2)ccc1O` the inhibition was 37.7% (active).
With `CCCS(=O)(=O)Nc1c(C(=O)O)[nH]c2ccccc12` the inhibition was 0.99%.
`CCOc1ccc(N/C(N)=N/c2nc(C)c(C)c(=O)[nH]2)cc1` showed an inhibition of 1.99%.
